According to PubChem BioAssay (Tox21):
Values joined by “and” are separate entries in the source; they are usually repeats but may differ in a detail not shown here. Equal values may be shown once. Inconclusive results are not listed. Active and inactive are the calls of the source. Unless noted, calls follow the shape of the dose curve; as a rule, active = well fitted curve in the direction sought with a large enough effect in the repeat runs; inconclusive = weak or mixed curves; inactive = no such curve, though single readings can be large; an effect the other way counts as inactive or inconclusive.

Tests used:
[1] = qHTS assay to identify small molecule antagonists of the glucocorticoid receptor (GR) signaling pathway - cell viability counter screen (AID 720693); also: nearly all actives have a fitted effect of over 55% in size
[2] = qHTS assay for identifying genotoxic compounds that show differential cytotoxicity against isogenic chicken DT40 cell lines with known DNA damage response pathways - wild type cell line (AID 743012); also: nearly all actives have a fitted effect of over 60% in size; also: potency is read from the fitted curve at half-maximal effect
Procedure, shortened: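 First, wild type DT40 cells were plated at 300 per well and equilibrated about 0.5 h at 37 C/5% CO2. Next, compounds in DMSO were added and exposure lasted 40 h. Finally, CellTiter-Glo was added for 30 min at room temperature and luminescence recorded.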

[3] = qHTS assay for identifying genotoxic compounds that show differential cytotoxicity against isogenic chicken DT40 cell lines with known DNA damage response pathways - Rev3 mutant cell line (AID 743014); also: nearly all actives have a fitted effect of over 55% in size; also: potency is read from the fitted curve at half-maximal effect
[4] = qHTS assay to identify small molecule antagonists of the androgen receptor (AR) signaling pathway - cell viability counter screen (AID 743033; also: nearly all actives have a fitted effect of over 45% in size)
[5] = qHTS assay to identify small molecule antagonists of the androgen receptor (AR) signaling pathway using the MDA cell line - cell viability counter screen (AID 743041; also: nearly all actives have a fitted effect of over 45% in size; also: potency is read from the fitted curve at half-maximal effect)
Procedure, shortened: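 Cells were plated at 3,000 per well and left 5 h. Compounds in DMSO were then pinned in, followed by R1881. After 16 h at 37C, CellTiter-Fluor fluorescence gave viability.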

[6] = qHTS assay for identifying genotoxic compounds that show differential cytotoxicity against isogenic chicken DT40 cell lines with known DNA damage response pathways - Rad54/Ku70 mutant cell line (AID 743015); also: nearly all actives have a fitted effect of over 60% in size; also: potency is read from the fitted curve at half-maximal effect
[7] = biological target: Androgen receptor (Homo sapiens) (UniProt P10275); experiment: qHTS assay to identify small molecule antagonists of the androgen receptor (AR) signaling pathway (AID 743035; active = well fitted inhibition curve with a large enough effect in the signal ratio in the repeat runs, not every such curve was filed as active; the % refers to the signal ratio)
Procedure, shortened: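 Beta-lactamase FRET read (2 h RT incubation with LiveBLAzer B/G) following 16 h of compound plus R1881 treatment of AR-UAS-bla HEK293 cells, which had been pre-incubated 4 h at 37C.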

[8] = biological target: Androgen receptor (Homo sapiens) (UniProt P10275); experiment: qHTS assay to identify small molecule agonists of the androgen receptor (AR) signaling pathway using the MDA cell line (AID 743040; also: nearly all actives have a fitted effect of over 20% in size)
Procedure, shortened: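 Cells plated, 5 h at 37C/0% CO2; compound or DMSO pinned; 16 h at 37C; ONE-Glo added; luminescence measured after 30 min at room temperature. Reporter line: MDA-kb2 with MMTV-luciferase responsive to AR and GR.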

[9] = biological target: Androgen receptor (Homo sapiens) (UniProt P10275); experiment: qHTS assay to identify small molecule antagonists of the androgen receptor (AR) signaling pathway using the MDA cell line (AID 743042; also: nearly all actives have a fitted effect of over 55% in size)
Procedure, shortened: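 Antagonist mode: compounds plus R1881 agonist added to MDA-kb2 AR-luc cells, incubated 16 h at 37C. Luciferase reporter luminescence quantified, with multiplexed CellTiter-Fluor readout for cell viability.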

[10] = biological target: Androgen receptor (Homo sapiens) (UniProt P10275); experiment: qHTS assay to identify small molecule agonists of the androgen receptor (AR) signaling pathway (AID 743036; active = well fitted activation curve with a large enough effect in the signal ratio in the repeat runs, with a control signal flat, not every such curve was filed as active; the % refers to the signal ratio)
Procedure, shortened: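 Quantitative HTS of the Tox21 10K library in HEK293 cells bearing a stably integrated UAS-controlled beta-lactamase reporter. Compound exposure lasted 16 h at 37C. Reporter activity was detected by FRET substrate fluorescence after 2 h at room temperature.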

Measured: Potency

Androgen receptor (Homo sapiens), sequence (P10275 whole entry, looked up): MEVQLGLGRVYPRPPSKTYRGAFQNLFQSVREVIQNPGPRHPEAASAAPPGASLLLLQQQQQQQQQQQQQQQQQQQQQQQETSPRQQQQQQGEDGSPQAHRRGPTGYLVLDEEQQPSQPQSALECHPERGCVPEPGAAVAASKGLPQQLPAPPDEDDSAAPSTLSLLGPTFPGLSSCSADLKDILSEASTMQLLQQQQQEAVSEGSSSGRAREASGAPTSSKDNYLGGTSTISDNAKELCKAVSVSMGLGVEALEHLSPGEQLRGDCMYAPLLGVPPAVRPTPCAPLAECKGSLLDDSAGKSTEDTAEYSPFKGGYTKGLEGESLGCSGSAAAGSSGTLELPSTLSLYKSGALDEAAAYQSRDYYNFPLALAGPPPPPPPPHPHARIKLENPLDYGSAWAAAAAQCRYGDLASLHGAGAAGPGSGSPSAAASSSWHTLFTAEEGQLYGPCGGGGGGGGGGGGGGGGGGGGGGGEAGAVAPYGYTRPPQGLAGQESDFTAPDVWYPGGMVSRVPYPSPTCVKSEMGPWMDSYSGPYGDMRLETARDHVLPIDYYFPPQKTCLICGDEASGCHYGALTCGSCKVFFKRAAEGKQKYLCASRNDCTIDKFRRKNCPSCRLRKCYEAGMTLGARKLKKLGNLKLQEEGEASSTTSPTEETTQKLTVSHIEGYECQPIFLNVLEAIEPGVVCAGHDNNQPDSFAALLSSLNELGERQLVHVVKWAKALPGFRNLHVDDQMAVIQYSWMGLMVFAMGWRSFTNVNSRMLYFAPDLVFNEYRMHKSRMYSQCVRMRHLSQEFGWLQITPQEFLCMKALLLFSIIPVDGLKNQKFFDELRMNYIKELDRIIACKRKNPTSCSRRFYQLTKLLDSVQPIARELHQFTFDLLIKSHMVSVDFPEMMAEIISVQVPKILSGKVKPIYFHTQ

CCCCCCCCC(=O)OCC(C)OC(=O)CCCCCCCC (configuration not stated)
inactive: [1] | [2] | [3] | [4] | [5]

NC(=O)c1cc[n+](CC2=C(C(=O)[O-])N3C(=O)[C@@H](NC(=O)Cc4cccs4)[C@H]3SC2)cc1
inactive: [1] | [2] | [3] | [6] | [5]

Cc1ccc(S(=O)(=O)NC(=O)NC2CCCC2)cc1
inactive: [1] | [2] | [3] | [6] | [5]

CC(C)CC(C)(C)C
inactive: [1] | [2] | [3] | [6] | [5]

COc1ccc(C(=O)c2ccc(C)cc2)c(O)c1
inactive: [1] | [2] | [3] | [5]

CCc1ccc2c(c1)C(=O)c1ccccc1C2=O
inactive: [1] | [2] | [6]

CC/C=C/CCO
inactive: [1] | [2] | [6] | [4] | [5]

C(/C=C/C=C/Nc1ccccc1)=Nc1ccccc1
inactive: [1] | [2] | [3] | [4] | [5]

CCCCOC(=O)CC#N
inactive: [1] | [2] | [6] | [4] | [5]

O=C(O)c1c2ccccc2cc2ccccc12
inactive: [1] | [2] | [3] | [6] | [5]

COc1cc(CNC(=O)CCCC/C=C/C(C)C)ccc1O
inactive: [1] | [2] | [3] | [6] | [5]

CC(=O)CC/C=C(\C)CC/C=C(\C)CC/C=C(\C)CCC=C(C)C
inactive: [1] | [2] | [3] | [6] | [5]

CCCc1ccc(OC)cc1
not listed: [3] | [10]
inactive: all other assays above

Cc1cc(N)n(-c2ccccc2)n1
inactive: [1] | [2] | [6] | [4] | [5]

O=C(Cl)c1cc(Cl)cc(Cl)c1
inactive: [1] | [2] | [3] | [6] | [5]

Nc1ncnc2c1ncn2[C@@H]1O[C@H](CO)[C@@H](O)[C@H]1O
inactive: [1] | [2] | [3] | [5]

O=S(=O)(O)c1cc(Cl)c(Cl)cc1Cl
not listed: [3] | [7]
inactive: all other assays above

CCCCOc1ccc(N)cc1
inactive: [1] | [2] | [3] | [6] | [5]

CC1=C(C)C(=O)C(CCCCC#CCCCC#CCO)=C(C)C1=O
inactive: [1] | [5]
active: [2] 8.41 µM | [3] 10.6 µM | [6] 11.9 µM

N#CCCCC(C#N)CCC#N (configuration not stated)
inactive: [1] | [2] | [3] | [6] | [5]

CCCCCCCCCC(C)C=O (configuration not stated)
inactive: [1] | [2] | [3] | [6] | [5]

CO[C@@H]1[C@@H](O[C@@H]2O[C@H](C)[C@@H](O[C@H]3C[C@@](C)(O)[C@@H](O)[C@H](C)O3)[C@H](N(C)C)[C@H]2O)[C@@H](CC=O)C[C@@H](C)[C@@H](O[C@@H]2CC[C@H](N(C)C)[C@@H](C)O2)/C=C/C=C/C[C@@H](C)OC(=O)C[C@H]1OC(C)=O
inactive: [1] | [5]
active: [2] 8.41 µM | [3] 6.68 µM | [6] 7.5 µM

CCCC(=O)OCc1ccccc1
inactive: [1] | [2] | [3] | [6] | [5]

CCCC1CCOC(C)S1 (configuration not stated)
not listed: [3]
inactive: all other assays above

CC1=CC(=C(c2ccc(N)cc2)c2ccc(N)cc2)C=CC1=N
active: [2] 5.31 µM | [3] 5.96 µM and 3.1 µM | [6] 5.96 µM | [5] 7.5 µM
inactive: [1]

CC(=O)OCC(=O)[C@@]1(O)CC[C@H]2[C@@H]3CCC4=CC(=O)C=C[C@]4(C)[C@@]3(F)[C@@H](O)C[C@@]21C
inactive: [1] | [2] | [6] | [4] | [5]

Oc1ccc(CCNCCCCCCNCCc2ccccc2)cc1O
inactive: [1] | [5]
active: [2] 13.3 µM | [3] 29.8 µM | [6] 26.6 µM

SCCOCCOCCS
inactive: [1] | [2] | [3] | [6] | [5]

CC(C)Oc1ccccc1O
inactive: [1] | [3] | [6] | [4]

CCCCCCC/C=C/C=O
inactive: [1] | [3] | [4] | [5]
active: [6] 43.3 µM

CCc1cnc(C(=O)O)c(C(=O)O)c1
inactive: [1] | [2] | [6] | [4] | [5]

[O-][n+]1ccc(Cl)cc1
inactive: [1] | [3] | [6] | [4] | [5]

CCCCCCCCS
inactive: [1] | [3] | [6] | [4] | [5]

CC(C)(C)NCC(O)COc1ccc(NC(=O)NC2CCCCC2)cc1 (configuration not stated)
inactive: [1] | [4] | [5]
active: [2] 29.8 µM | [6] 26.6 µM

O=c1[nH]nc(-c2ccc([N+](=O)[O-])o2)o1
inactive: [1] | [4]
active: [3] 19.3 µM

C=CC(C)(O)CC/C=C(/C)CCC=C(C)C (configuration not stated)
active: [3] 54.5 µM | [6] 61.1 µM
inactive: [1] | [5]

O=P(c1ccccc1)(c1ccccc1)c1ccccc1
inactive: [1] | [4] | [5]
active: [3] 61.1 µM | [6] 61.1 µM
